Screening results from PubChem BioAssay.
PLC-beta3 inh: PLC-beta3 (human) inhibition, primary screen | Q01970 | Purified PLC-beta3, fluorogenic substrate, fluorescence | inhibition, % at 12.2 µM | actives 0.18% (n = 370,000); in the data active = inhibition above about 11%;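 note: 0% = median of compound wells on plate and 100% = full blocker control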
PLCg1 inh: inhibitors of human phospholipase C gamma1 | actives 0.84% (n = 370,000) | inhibition, % at 12.2 µM | P19174 | purified PLC-gamma1, fluorogenic substrate, fluorescence; in the data active = inhibition above about 9.5%
ADAM10 inh: ADAM10 inhibition, QFRET primary screen. AID 720582. recombinant ADAM10, EDANS/DABCYL FRET peptide cleavage, 3 h. inhibition, % at 7 µM. actives 0.62% (n = 370,000);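 active = inhibition above a per-campaign cutoff equal to the mean of compounds falling between control-based bounds plus 3 SD, cut at about 20% in these data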;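 note: 0% = DMSO wells while the 100% control is not disclosed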
Target sequence (O14672 214-748 limits assumed): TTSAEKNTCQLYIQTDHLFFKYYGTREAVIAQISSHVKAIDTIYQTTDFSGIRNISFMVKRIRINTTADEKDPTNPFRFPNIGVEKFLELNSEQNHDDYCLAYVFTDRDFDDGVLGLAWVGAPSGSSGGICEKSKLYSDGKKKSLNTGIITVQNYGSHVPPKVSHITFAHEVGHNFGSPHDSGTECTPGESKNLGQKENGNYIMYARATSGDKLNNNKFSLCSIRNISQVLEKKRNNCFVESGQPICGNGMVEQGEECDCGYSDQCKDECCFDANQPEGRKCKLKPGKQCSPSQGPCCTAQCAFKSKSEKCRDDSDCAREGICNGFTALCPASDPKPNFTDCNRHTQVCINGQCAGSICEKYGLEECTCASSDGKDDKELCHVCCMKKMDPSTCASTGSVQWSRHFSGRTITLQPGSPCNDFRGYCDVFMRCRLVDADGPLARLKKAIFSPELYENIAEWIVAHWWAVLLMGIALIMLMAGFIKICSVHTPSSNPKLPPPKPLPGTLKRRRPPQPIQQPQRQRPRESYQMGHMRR
ADAM17 inh: ADAM17 inhibition, QFRET primary screen. recombinant ADAM17, EDANS/DABCYL FRET peptide cleavage. P78536. AID 720648. actives 0.83% (n = 370,000). inhibition, % at 6.95 µM;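 active = inhibition above the mean of compounds lying between control limits plus 3 SD, set per campaign, cut at about 8.5% in these data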;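 note: 0% = DMSO-only wells as the low control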
proKLK7 act: activates the human kallikrein-7 zymogen | P49862 | purified proKLK7, EDANS-DABCYL substrate fluorescence; 100% is mature enzyme control, 0% vehicle | activation, % at 7 µM | actives 0.9% (n = 370,000) | AID 652039;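 active = activation above the mean of all tested compounds plus 3 SD, computed per campaign excluding outliers beyond control limits, cut at about 13% in these data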
An asterisk follows results filed as active; i = inactive; . = no result shown. Only some compounds are listed: those with a hit (about 2.9% of all), similar ones and a draw of the others.

SMILES	PLC-beta3 inh	PLCg1 inh	ADAM10 inh	ADAM17 inh	proKLK7 act
COc1cccc(-c2cccc(-c3nc(C(=O)NCCCN4CCOCC4)cc4c3[C@H](CCO)N(S(=O)C(C)(C)C)C4)c2)c1 (stereo not given in full)	-4.7	0.1	-10.0	-2.9	0.3
C=CCC[C@H](Cc1ccc(F)cc1)C(=O)OC[C@H](Cc1c[nH]c2ccccc12)NC(=O)[C@@H](CC=C)CC(=O)NCCO	2.5	12.3*	26.0*	7.9	0.6
CCOC(=O)Oc1ccc2c(=O)c(Oc3cccc(C)c3)coc2c1	i	i	i	-191.8	75.9*
Cc1ccc(NC(=S)c2nc3ccccc3[nH]2)c(C)c1	2.2	6.1	5.6	8.9*	0.0
Cc1ccccc1C(=O)N1CCC(Oc2cccnc2)CC1	-2.6	1.0	-4.8	-4.3	0.0
Cc1cccc(C(=O)OCC(=O)c2c(C)[nH]c3ccccc23)c1O	-22.9	-9.3	-11.8	-4.7	0.2
CCN(Cc1cn(Cc2ccccc2)nn1)S(=O)(=O)c1ccc(F)cc1Br	0.5	-0.1	-7.1	-3.0	0.1
CCCCn1nnnc1C(c1ccccc1)N1CCN(c2ccc(C)cc2)CC1 (stereo not given)	11.1*	-2.4	8.3	1.9	-0.2
OCCN1c2ccccc2CCc2ccccc21	-4.3	-0.5	3.1	2.2	-0.2
CCCOc1ccc(F)cc1-c1cc(C(=O)NCc2ccccc2)[nH]n1	-2.1	-1.3	-1.7	3.3	0.5
C=CC[C@@H](CC(=O)N(CCO)Cc1ccccc1)C(=O)N[C@@H](COC(=O)[C@H](CC=C)CC(=O)OC(C)(C)C)Cc1c[nH]c2ccccc12	6.1	5.5	35.0*	22.2*	0.6
O=C(c1nc(-c2ccccc2)n(-c2ccccc2)n1)N1CCN(S(=O)(=O)c2ccccc2)CC1	3.2	10.6*	-8.6	0.9	1.0
c1ccc(C[C@H]2CN=C(Nc3ccccc3)N2CCC2CCCC2)cc1	7.5	10.2*	1.0	4.9	-0.8
Cn1nc([N+](=O)[O-])nc1Oc1ccccc1F	-5.2	-1.3	3.1	-3.2	-0.1
Cc1cc(C)n(-c2ccc(C(=O)N3CCN(c4ccccn4)CC3)cc2)n1	1.1	10.3*	-10.8	5.0	-0.8
CCNC(=O)N(C(=O)NCC)n1c(C)nnc1C	1.9	2.2	3.7	-0.2	15.7*
COc1ccc(C2=Nn3c(nnc3C(F)(F)F)SC2)cc1	2.9	0.5	1.2	0.6	-0.2
N#Cc1ccc(/C=C2\CC3(OC(=O)c4ccc(F)cc4)CCCN2C3)cc1 (stereo not given)	-4.8	-0.9	1.1	0.6	0.1
COc1ccccc1N1CCN(C(=O)c2ccc3c(c2)CCN3S(=O)(=O)c2ccccc2)CC1	-12.9	11.5*	12.5	7.1	0.7
CN(CC(=O)Nc1ccc(Cl)cc1)C(=O)Cn1[nH]c(=O)c2ccccc2c1=O	-5.6	9.8*	6.2	-1.3	0.6
COCC(=O)N(C)c1nnc(-c2cnccn2)s1	-50.8	-43.0	-30.4	-11.1	31.7*
O=C(Nc1nc(-c2cccs2)cs1)c1cccc(S(=O)(=O)N2CCCCC2)c1	-111.0	-74.8	37.9*	15.6*	-2.5
COc1ccc(Cl)cc1Cn1c(C)c(C(=O)NCc2cccc(Cl)c2)sc1=O	-0.7	1.5	14.2	10.3*	-0.2
COC(=O)[C@]12C[C@H](CC(=O)NCC3CCCCC3)C(=O)N(Cc3cccc4ccccc34)C1=C[C@H](COCc1ccccc1)O[C@@H]2C	3.1	-1.2	14.1	3.0	-0.3
COc1cc(OC)c2c(N)c(C#N)c(C(F)(F)C(F)(F)F)nc2c1	-36.0	-32.2	-122.7	-41.2	-1.1
SMILES	PLC-beta3 inh	PLCg1 inh	ADAM10 inh	ADAM17 inh	proKLK7 act
CN(C(=O)c1cn(C)c2ccccc12)c1ccc(Oc2cccnc2)cc1	-2.4	-0.1	-10.0	-3.6	0.3
COc1ccc(CNC(=O)c2ccc(-c3c(C)noc3C)c3ccoc23)cc1OC	0.5	4.1	-5.4	1.8	-0.9
CCOc1ccccc1CN(Cc1ccco1)S(=O)(=O)c1ccc(-n2cnnn2)c(OC)c1	5.7	8.0	18.0	12.0*	-0.1
O=C(CNc1ccc(C(F)(F)F)cc1)Nc1cccc(S(=O)(=O)N2CCCC2)c1	-4.2	-97.3	9.8	3.1	0.4
CC(C)(C)C1CCc2[nH]nc(C(=O)O)c2C1 (stereo not given)	10.1	14.6*	4.5	6.0	0.2
O=C(Nc1nc(-c2ccccc2)cs1)C1CCCN(S(=O)(=O)c2ccccc2)C1 (stereo not given)	2.6	-0.3	16.9	9.4*	0.1
O=C(COC(=O)CNC(=O)c1ccc(Cl)cc1Cl)NC(=O)NCc1ccccc1	-1.1	10.9*	11.8	4.1	0.4
NS(=O)(=O)c1cccc(NC(=O)COc2ncnc3c2cnn3-c2ccccc2)c1	-10.1	0.5	2.2	-1.5	0.2
O=C1C2C(C(=O)N1/N=C/c1cc([N+](=O)[O-])c(O)cc1O)C1C=CC2C12CC2 (stereo not given)	0.4	28.9*	9.7	2.1	-0.2
O=C1C=CC2=C3c4cc(O)c(O)cc4CC3(O)COC2=C1O (stereo not given)	5.8	16.3*	2.1	2.4	0.7
O=c1c2cc3cc(Cl)ccc3nc2ncn1CCc1c[nH]c2ccccc12	0.2	-4.3	-21.2	0.7	-0.6
O=S1(=O)c2ccc(Br)cc2OCCC2CCCCN21 (stereo not given)	-2.5	-0.1	-12.7	-3.4	0.1
O=C(CSc1nc2sccc2c(=O)[nH]1)N1CCN(c2ccccc2)CC1	-8.9	4.4	-7.0	-24.7	0.1
Cc1cc(NS(=O)(=O)c2ccc3c(c2)CCC(=O)N3)ccc1Cl	-3.2	-0.8	8.2	3.7	.
O=c1ccc2cc3c([nH]c4ccc(Br)cc43)oc-2c1O	-9.8	10.0*	17.1	4.3	5.0
Cc1cccc(Cn2nc(C(C)(C)C)cc2C(=O)Nc2ccc(F)cc2)c1	-4.4	4.6	25.3*	9.0*	0.2
CCOC(=O)CSC1=C(C#N)C(=O)NC(c2ccc(OC)cc2)S1 (stereo not given)	17.2*	13.6*	7.7	4.3	0.3
